# Measurements as given in the supplement of paper PMC10849652.
# Targets with a hit are over-represented here; the source holds about 7,900 in all. About 0.6% of all pairs of compound and target were hits. A number with no mark means an inactive call.
# Tests used:
# Test in all cases: log2 fold change, soluble protein after heating vs DMSO (PISA); higher = thermal stabilisation; K562 cells, 10 uM, 30 min; active = over 0.2 and 3.5 SD of the protein, either way, in both replicates (recomputed)
# [1] = compound: C1COCCN1CCN2C3=CC=CC=C3N=C2NC(=O)C4=CC(=CC=C4)[N+](=O)[O-] [IRAK-1-4 Inhibitor I]
# Summary of the method: (§1)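 Thermal stability values are relative to control samples and come from duplicates. They are expressed as log2 fold changes. For measurement, K562 cells (2×10^6 cells/mL) received 10 μM compound for 30 min, and aliquots were heated for 3 min over 48°C-58°C, pooled, and extracted at 4°C in PBS with 0.5% NP-40. Soluble protein, the supernatant after 21,000xg for 90 min, was quantified by TMTpro 16plex LC-MS/MS with equalised channel sums.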
# [2] = compound: C=CC(=O)N1CCC[C@@H](n2nc(-c3ccc(Oc4ccccc4)cc3)c3c(N)ncnc32)C1 [ibrutinib]
# Summary of the method: as §1
# [3] = compound: CC(=O)c1cnc2ccc(-c3cc(Cl)c(O)c(Cl)c3)nc2c1N[C@H]1CC[C@H](CN(C)C)CC1
# Summary of the method: as §1
# [4] = compound: CC(C)(C)Cn1c(N)nc2ccc(-c3[nH]c(C(C)(C)C)nc3-c3ccc(F)cc3)nc21 [ralimetinib]
# Summary of the method: as §1
# [5] = compound: CC(C)(O)CC(=O)NCCn1ccc2ncnc(Nc3ccc(Oc4cccc(C(F)(F)F)c4)c(Cl)c3)c21
# Summary of the method: as §1
# [6] = compound: CC(C)C1=C2N=C(C=C(N2N=C1)NCC3=CC=CC=C3)NCCCCCCN
# Summary of the method: as §1
# [7] = compound: CC(C)C[C@@H](C=O)NC(=O)[C@H](CC(C)C)NC(=O)[C@H](CC(C)C)NC(=O)OCc1ccccc1
# Summary of the method: as §1
# [8] = compound: CC(C)N(C[C@H]1O[C@@H](n2cnc3c(N)ncnc32)[C@H](O)[C@@H]1O)[C@H]1C[C@@H](CCc2nc3cc(C(C)(C)C)ccc3[nH]2)C1 [pinometostat]
# Summary of the method: as §1
# [9] = compound: CC1=C(C(CC(=O)N1)C2=CC=C(C=C2)C(F)(F)F)C(=O)NC3=C(C=C4C(=C3)C=NN4)F
# Summary of the method: as §1
# [10] = compound: CC1=C(C2=C(C=C1)C(=O)C3=CC=CC=C3N2CCCN)C
# Summary of the method: as §1
# [11] = compound: CC1=C(C=C(C=C1)NC(=O)C2=CC(=CC=C2)C(C)(C)C#N)NC3=CC4=C(C=C3)N=CN(C4=O)C
# Summary of the method: as §1
# [12] = compound: CC1=C(C=C(C=C1)NC(=O)C2=CC(=CC=C2)N(C)C)NC(=O)C3=CC=C(C=C3)O
# Summary of the method: as §1
# [13] = compound: CC1=CC=C(C=C1)SC2=C3C=C(SC3=CN=C2)C(=O)N
# Summary of the method: as §1
# [14] = compound: CC1=NC(=CC=C1)C2=C(N=C(N2)C(C)(C)C)C3=CC4=NC=CN=C4C=C3
# Summary of the method: as §1
# [15] = compound: CCCCN(Cc1ccc(C(=O)NO)cc1)C(=O)Nc1ccccc1 [Nexturastat A]
# Summary of the method: as §1
# [16] = compound: CCCS(=O)(=O)Nc1ccc(F)c(C(=O)c2c[nH]c3ncc(-c4ccc(Cl)cc4)cc23)c1F [vemurafenib]
# Summary of the method: as §1
# [17] = compound: CCCS(=O)(=O)Nc1ccc(F)c(C(=O)c2c[nH]c3ncc(Cl)cc23)c1F
# Summary of the method: as §1
# [18] = compound: CCCc1cc(C)[nH]c(=O)c1CNC(=O)c1cc(-c2ccnc(N3CCN(C)CC3)c2)cc2c1cnn2C(C)C
# Summary of the method: as §1
# [19] = compound: CCN(CC)Cc1ccc2cc(COC(=O)Nc3ccc(C(=O)NO)cc3)ccc2c1 [givinostat]
# Summary of the method: as §1
# [20] = compound: CCN(CCCOc1ccc2c(Nc3cc(CC(=O)Nc4cccc(F)c4)[nH]n3)ncnc2c1)CCOP(=O)(O)O [barasertib]
# Summary of the method: as §1
# UniProt Q9H2P9, sequence (Q9H2P9 whole entry, looked up): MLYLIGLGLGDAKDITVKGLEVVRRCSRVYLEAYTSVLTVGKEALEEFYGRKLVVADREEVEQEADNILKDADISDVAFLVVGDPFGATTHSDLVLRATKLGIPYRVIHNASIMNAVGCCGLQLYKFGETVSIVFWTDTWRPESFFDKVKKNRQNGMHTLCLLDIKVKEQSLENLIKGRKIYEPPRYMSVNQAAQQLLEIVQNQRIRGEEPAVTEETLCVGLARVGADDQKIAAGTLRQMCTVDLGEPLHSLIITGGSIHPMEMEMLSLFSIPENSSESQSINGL
# UniProt Q9NWS6, sequence (Q9NWS6 whole entry, looked up): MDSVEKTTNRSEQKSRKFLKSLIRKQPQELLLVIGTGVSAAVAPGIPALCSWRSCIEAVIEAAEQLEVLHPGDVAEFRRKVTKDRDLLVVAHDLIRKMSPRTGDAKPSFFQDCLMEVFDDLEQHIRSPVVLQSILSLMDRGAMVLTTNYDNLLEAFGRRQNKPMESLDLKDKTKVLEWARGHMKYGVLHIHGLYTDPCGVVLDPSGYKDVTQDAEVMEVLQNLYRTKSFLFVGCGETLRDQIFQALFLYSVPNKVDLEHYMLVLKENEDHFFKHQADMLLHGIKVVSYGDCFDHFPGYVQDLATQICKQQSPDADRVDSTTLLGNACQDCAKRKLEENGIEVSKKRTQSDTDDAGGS
# UniProt Q8NF50, sequence (Q8NF50 whole entry, looked up): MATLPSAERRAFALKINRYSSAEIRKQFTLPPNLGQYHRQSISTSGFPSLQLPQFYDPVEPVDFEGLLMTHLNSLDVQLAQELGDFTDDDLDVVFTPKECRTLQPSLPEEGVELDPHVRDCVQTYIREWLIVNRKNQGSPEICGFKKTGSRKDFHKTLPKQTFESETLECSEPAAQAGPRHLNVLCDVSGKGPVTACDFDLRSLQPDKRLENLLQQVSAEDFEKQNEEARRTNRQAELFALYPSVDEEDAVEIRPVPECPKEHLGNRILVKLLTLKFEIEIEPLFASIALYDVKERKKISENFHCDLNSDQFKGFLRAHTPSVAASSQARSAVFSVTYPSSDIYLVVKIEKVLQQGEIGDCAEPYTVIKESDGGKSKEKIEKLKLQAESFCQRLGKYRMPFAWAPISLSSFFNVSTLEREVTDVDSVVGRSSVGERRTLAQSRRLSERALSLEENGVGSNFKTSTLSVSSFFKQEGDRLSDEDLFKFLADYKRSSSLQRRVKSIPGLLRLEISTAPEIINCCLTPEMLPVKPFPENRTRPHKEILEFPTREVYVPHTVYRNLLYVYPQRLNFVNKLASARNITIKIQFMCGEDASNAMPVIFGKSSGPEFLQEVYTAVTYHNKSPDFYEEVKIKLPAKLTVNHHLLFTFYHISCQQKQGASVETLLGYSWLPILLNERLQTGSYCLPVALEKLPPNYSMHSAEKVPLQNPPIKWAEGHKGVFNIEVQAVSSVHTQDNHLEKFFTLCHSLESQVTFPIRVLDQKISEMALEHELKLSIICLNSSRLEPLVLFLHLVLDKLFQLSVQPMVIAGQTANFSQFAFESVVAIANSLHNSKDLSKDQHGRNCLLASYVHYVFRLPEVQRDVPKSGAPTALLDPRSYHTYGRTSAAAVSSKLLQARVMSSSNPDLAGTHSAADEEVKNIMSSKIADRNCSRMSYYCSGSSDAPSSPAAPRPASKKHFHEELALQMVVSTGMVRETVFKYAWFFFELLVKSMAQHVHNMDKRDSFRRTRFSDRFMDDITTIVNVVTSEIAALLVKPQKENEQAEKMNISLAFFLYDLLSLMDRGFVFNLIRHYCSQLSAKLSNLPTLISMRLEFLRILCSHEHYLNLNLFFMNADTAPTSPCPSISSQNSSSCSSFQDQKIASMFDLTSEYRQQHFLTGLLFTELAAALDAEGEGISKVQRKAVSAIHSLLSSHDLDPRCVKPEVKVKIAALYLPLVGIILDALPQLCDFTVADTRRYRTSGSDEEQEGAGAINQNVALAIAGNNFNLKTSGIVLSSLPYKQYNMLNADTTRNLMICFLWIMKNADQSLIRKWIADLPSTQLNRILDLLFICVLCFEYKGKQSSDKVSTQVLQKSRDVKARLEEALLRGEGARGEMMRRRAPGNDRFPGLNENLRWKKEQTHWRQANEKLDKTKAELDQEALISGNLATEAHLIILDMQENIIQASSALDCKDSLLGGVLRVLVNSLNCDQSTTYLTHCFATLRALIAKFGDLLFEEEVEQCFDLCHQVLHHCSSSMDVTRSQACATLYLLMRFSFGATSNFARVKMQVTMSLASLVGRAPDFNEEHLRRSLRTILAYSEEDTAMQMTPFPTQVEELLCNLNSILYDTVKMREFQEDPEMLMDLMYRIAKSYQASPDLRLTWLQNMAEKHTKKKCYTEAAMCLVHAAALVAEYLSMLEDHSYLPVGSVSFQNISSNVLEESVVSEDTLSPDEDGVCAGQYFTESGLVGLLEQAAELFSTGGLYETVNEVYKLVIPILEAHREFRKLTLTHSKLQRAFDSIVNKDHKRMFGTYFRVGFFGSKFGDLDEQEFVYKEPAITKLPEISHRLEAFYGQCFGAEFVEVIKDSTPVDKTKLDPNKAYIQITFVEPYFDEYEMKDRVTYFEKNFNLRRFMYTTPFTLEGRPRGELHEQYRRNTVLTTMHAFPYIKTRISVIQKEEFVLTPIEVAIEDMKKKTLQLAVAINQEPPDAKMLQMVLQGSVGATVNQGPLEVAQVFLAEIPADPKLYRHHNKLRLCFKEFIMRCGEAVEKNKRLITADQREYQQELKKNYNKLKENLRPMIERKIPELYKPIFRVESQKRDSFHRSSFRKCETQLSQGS
# UniProt Q9NZJ5, sequence (Q9NZJ5 whole entry, looked up): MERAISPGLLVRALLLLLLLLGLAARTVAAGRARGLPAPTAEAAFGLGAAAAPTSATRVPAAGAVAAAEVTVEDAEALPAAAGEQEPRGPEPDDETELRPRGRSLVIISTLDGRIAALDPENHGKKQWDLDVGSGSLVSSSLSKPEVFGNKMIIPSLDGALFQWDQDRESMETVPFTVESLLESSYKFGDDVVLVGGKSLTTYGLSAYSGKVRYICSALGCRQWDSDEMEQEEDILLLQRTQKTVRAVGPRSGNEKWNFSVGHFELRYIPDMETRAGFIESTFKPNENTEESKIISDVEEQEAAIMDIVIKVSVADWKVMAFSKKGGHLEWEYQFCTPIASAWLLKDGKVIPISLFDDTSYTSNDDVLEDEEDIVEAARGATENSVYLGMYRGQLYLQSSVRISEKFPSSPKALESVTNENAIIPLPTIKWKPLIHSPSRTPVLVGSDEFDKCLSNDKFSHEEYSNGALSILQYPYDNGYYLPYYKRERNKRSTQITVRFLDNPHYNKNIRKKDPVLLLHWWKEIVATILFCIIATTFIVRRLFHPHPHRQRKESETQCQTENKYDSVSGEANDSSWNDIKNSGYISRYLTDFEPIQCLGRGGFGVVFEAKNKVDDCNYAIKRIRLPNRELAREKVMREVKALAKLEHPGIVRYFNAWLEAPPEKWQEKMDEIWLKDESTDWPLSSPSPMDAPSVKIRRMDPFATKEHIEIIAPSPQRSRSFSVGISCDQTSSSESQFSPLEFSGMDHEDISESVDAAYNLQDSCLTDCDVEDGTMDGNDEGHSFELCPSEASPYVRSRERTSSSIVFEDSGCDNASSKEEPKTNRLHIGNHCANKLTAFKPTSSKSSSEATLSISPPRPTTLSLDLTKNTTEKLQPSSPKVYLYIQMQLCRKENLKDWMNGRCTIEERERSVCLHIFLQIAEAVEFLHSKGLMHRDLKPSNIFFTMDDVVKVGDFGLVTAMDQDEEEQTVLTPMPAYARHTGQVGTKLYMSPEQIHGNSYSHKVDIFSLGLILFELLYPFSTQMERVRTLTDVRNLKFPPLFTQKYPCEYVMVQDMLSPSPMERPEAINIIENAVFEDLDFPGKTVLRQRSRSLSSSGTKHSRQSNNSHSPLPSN
# UniProt Q96EV8, sequence (Q96EV8 whole entry, looked up): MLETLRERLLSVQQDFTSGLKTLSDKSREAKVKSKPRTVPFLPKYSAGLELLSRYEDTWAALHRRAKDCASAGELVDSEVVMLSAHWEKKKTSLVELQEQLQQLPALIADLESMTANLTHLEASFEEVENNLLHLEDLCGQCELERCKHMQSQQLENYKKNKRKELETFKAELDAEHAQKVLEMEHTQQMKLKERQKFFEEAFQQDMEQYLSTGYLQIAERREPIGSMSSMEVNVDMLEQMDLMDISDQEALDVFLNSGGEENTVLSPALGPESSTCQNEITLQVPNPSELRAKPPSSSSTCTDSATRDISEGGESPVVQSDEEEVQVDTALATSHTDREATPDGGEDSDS
# UniProt Q9H467, sequence (Q9H467 whole entry, looked up): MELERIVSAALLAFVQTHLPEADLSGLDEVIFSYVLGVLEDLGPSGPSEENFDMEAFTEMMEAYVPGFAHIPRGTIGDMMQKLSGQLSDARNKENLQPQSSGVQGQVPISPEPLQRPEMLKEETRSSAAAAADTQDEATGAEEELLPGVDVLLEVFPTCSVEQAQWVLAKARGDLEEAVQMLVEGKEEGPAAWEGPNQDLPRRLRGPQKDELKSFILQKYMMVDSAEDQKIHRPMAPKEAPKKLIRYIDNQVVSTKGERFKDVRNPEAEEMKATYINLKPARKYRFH
# UniProt P41091, sequence (P41091 whole entry, looked up): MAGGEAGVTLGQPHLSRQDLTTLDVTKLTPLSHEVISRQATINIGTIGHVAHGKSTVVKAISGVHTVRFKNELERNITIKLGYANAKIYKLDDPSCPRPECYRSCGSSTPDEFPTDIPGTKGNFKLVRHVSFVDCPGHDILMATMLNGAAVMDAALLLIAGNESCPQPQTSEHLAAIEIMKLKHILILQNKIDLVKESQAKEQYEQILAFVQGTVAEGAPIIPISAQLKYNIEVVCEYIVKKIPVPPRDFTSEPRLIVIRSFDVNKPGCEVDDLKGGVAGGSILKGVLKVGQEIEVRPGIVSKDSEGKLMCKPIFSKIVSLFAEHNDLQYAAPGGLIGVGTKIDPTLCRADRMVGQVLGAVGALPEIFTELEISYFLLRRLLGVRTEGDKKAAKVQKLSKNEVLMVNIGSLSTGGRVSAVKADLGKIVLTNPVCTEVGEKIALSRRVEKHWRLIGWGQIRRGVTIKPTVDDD
Target,log2 fold change [1],log2 fold change [2],log2 fold change [3],log2 fold change [4],log2 fold change [5],log2 fold change [6],log2 fold change [7],log2 fold change [8],log2 fold change [9],log2 fold change [10],log2 fold change [11],log2 fold change [12],log2 fold change [13],log2 fold change [14],log2 fold change [15],log2 fold change [16],log2 fold change [17],log2 fold change [18],log2 fold change [19],log2 fold change [20]
CUX1 isoform 3 (UniProt P39880),0.019,-0.033,-0.032,-0.065,-0.047,0.008,0.116,-0.018,0.015,0.153,-0.039,0.016,0,-0.001,-0.013,0.043,0.025,0.065,0.002,0.013
EZH2 isoform 2 (UniProt Q15910),-0.247,-0.114,0.115,,-0.041,-0.239,,0.068,,-0.11,0.063,,0.127,0.149,-0.173,0.377,0,0.949 (active),0.097,0.045
ELMO1 (UniProt Q92556),-0.022,-0.176,,0.069,-0.091,-0.094,0.761 (active),-0.161,0.037,,-0.075,-0.005,,-0.074,-0.101,-0.172,,0.218,-0.043,-0.105
CUEDC2 (UniProt Q9H467),0.035,-0.011,0.003,-0.026,-0.056,-0.003,0.198,-0.001,-0.015,-0.159,-0.03,-0.043,-0.001,-0.153,-0.019,0.009,0.032,-0.01,0.055,0.091
EIF2S3 (UniProt P41091),-0.126,0.021,-0.004,0.061,0.05,0.052,0.075,0.077,0.005,0.195,0.02,0,-0.006,-0.032,0.102,-0.029,0.007,0.05,0.028,-0.033
DAXX (UniProt Q9UER7),0.13,0.091,0.008,0.218,,0.243,0.088,-0.049,0.078,0.078,0.019,-0.02,0.031,-0.165,,-0.058,0.031,,0.352,-0.025
EEF1G isoform 2 (UniProt P26641),-0.02,-0.083,0.044,0.059,0.006,-0.067,-0.024,0.042,-0.015,0.017,0.035,-0.015,0.014,0.049,-0.062,0.07,0.101,0.095,-0.013,0.037
DDX46 (UniProt Q7L014),-0.113,-0.034,-0.299,-0.095,-0.18,-0.034,0.026,-0.066,-0.107,0.152,0.123,-0.117,0,0.069,-0.069,0.099,0.136,0.001,0.171,0.13
FAM118A (UniProt Q9NWS6),-0.009,0.045,-0.212,-0.21,-0.207,,-0.125,-0.054,-0.006,0.014,0.057,0.086,0.101,-0.163,-0.031,0.182,0.114,-0.016,,0.112
EIF2AK1 (UniProt Q9BQI3),-0.016,0.018,0.035,-0.011,0.056,0.023,0.279 (active),0.031,,-0.114,-0.027,-0.007,0.079,-0.019,-0.087,0.005,0.044,0.179,-0.051,-0.017
DTNBP1 (UniProt Q96EV8),0.069,-0.025,0.038,-0.136,-0.058,-0.009,-0.029,-0.044,-0.01,0.092,-0.078,0.006,0.001,0.055,-0.022,0.021,0.017,-0.026,-0.014,0.01
EIF2AK3 (UniProt Q9NZJ5),-0.136,0.13,-0.369,,-0.322,0.011,,-0.048,-0.106,0.032,,,0.036,-0.043,-0.595,,-0.161,0.244,0.027,0.151
EXOSC10 (UniProt Q01780),0.165,0.033,0.026,-0.261,-0.01,0.213,0.247,0.059,,0.076,-0.537,0.061,-0.07,-0.123,0.762 (active),-0.221,-0.18,-0.168,0.147,0.036
DOCK8 (UniProt Q8NF50),0.047,0.015,0.029,0.105,-0.198,0.152,0.274,0.059,0.064,-0.121,-0.094,-0.051,,-0.086,0.468,0.134,,0.093,0.245,0.055
DPH5 isoform 5 (UniProt Q9H2P9),0.036,0.025,-0.01,-0.018,-0.053,0.045,-0.071,-0.009,0.022,0.027,0.009,-0.01,0.046,0.042,-0.079,-0.041,0.087,-0.045,-0.105,-0.006
DNAL1 (UniProt Q4LDG9),0.012,-0.082,0.042,0.042,0.183,,0.007,0.093,,,,0.049,,0.069,-0.135,0.013,,,,0.012
DNM2 isoform 4 (UniProt P50570),0.019,-0.074,,0.005,-0.101,-0.047,-0.04,-0.063,0.007,,0.062,-0.001,,0.23,0.089,,,-0.032,0.159,0.013
DDOST (UniProt P39656),-0.038,-0.027,0.057,0.156,0.015,-0.081,-0.036,0.015,0.024,-0.041,0.03,-0.013,-0.031,0.016,-0.01,0.003,-0.006,-0.001,0.006,0.008
